# The source made the active and inactive calls. Unless noted, how the calls were made is not given here.
# Key:
# [1] = A549 cell viability effects, profiling panel, calcein-AM fluorescence, 48 h, basal (AID 1162); settings: higher = more signal; further: test concentration not given here
# [2] = adipocyte viability effects, profiling panel, cell-based, 3T3-L1 adipocytes, calcein-AM fluorescence, 48 h, basal (AID 1163); settings: 3T3-L1 adipocytes viability, higher = more signal; further: test concentration not given here
# [3] = HepG2 cell viability effects, profiling panel, calcein-AM fluorescence, 48 h, basal (AID 1164); settings: higher = more signal; further: test concentration not given here
# [4] = MM1S cell viability effects, profiling panel, calcein-AM fluorescence, 48 h, basal (AID 1165); settings: higher = more signal;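 further: viability of MM1S multiple myeloma cells under basal unstimulated conditions; test concentration not given here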
# [5] = basal RPMI8226 viability, no added stimulus, profiling panel, cell-based, calcein-AM fluorescence, 48 h, PK04 Diversity Set (AID 1166); settings: RPMI8226 myeloma viability, higher = more signal;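 further: cells grown under basal conditions without added stimulus; test concentration not given here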
# [6] = basal HepG2 mitochondrial membrane potential changes, profiling panel, cell-based, JC-1 fluorescence, 24 h, 100 nL compound (AID 1167); settings: higher = more signal; further: test concentration not given here
# [7] = basal 3T3-L1 adipocyte mitochondrial potential changes, profiling panel, cell-based, JC-1 fluorescence, 3T3-L1 adipocytes, 24 h, 100 nL compound (AID 1168); settings: JC-1 mitochondrial fluorescence, higher = more signal, called active from +8 up or from −8 down; further: test concentration not given here
# [8] = basal RPMI8226 mitochondrial membrane potential changes, profiling panel, cell-based, JC-1 fluorescence, 24 h, 100 nL compound (AID 1169); settings: RPMI8226 myeloma, JC-1 mitochondrial potential fluorescence, higher = more signal; further: test concentration not given here
# [9] = basal MM1S mitochondrial membrane potential changes, profiling panel, cell-based, JC-1 fluorescence, 24 h, 100 nL compound (AID 1170); settings: higher = more signal; further: test concentration not given here
# [10] = A549 lung cancer cell viability effects, profiling panel, resazurin fluorescence, 24 h, PK04 Diversity Set (AID 1171); settings: higher = more signal, called active from +8 up or from −8 down; further: test concentration not given here
# [11] = HepG2 liver cancer cell viability effects, profiling panel, resazurin fluorescence, 24 h, PK04 Diversity Set (AID 1172); settings: higher = more signal; further: test concentration not given here
# [12] = basal S. cerevisiae growth modulation, no modifier, primary screen, OD600, strain BY4716, 24 h, basal condition (AID 1173); settings: OD600, 24 h, higher = more signal, called active from +8 up or from −8 down
# [13] = MM1S myeloma cell viability, profiling panel, resazurin fluorescence, basal, 24 h, PK04 Diversity Set (AID 1174); settings: higher = more signal, called active from +8 up or from −8 down;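 further: MM1S multiple myeloma cell line; test concentration not given here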
# [14] = biological target: Dihydroorotate dehydrogenase (quinone), mitochondrial (Plasmodium falciparum (isolate 3D7)) (UniProt Q08210); assay: PfDHODH enzyme inhibitors, primary screen, biochemical, C-terminal His tag, absorbance 600 nm (AID 1175); settings: DCIP absorbance 600 nm, higher = more signal, called active from +8 up or from −8 down;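 further: recombinant parasite enzyme with a five histidine tag at its C terminus; test concentration not given here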
# Chain of Dihydroorotate dehydrogenase (quinone), mitochondrial (Plasmodium falciparum (isolate 3D7)) (Q08210 whole entry, looked up): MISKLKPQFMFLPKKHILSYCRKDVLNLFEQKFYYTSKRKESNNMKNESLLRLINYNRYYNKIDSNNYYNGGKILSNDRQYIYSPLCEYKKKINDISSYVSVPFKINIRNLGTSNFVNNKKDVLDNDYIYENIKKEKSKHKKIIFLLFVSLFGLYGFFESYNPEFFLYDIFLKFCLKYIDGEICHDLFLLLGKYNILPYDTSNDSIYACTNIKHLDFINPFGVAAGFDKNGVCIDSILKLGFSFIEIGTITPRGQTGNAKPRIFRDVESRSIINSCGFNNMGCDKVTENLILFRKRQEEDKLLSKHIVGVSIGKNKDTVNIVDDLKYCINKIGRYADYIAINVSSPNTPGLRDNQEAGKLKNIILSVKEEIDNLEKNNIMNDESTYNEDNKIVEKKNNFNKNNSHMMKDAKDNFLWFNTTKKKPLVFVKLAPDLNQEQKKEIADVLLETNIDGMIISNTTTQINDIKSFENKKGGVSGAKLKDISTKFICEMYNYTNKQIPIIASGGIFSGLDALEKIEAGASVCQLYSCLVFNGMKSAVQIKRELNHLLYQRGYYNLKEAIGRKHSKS
# [15] = P. aeruginosa biofilm formation inhibitors, primary screen, strain PAO1, LB-PBS medium, absorbance 600 nm (AID 1176); further: test concentration not given here; settings: P. aeruginosa PAO1 growth/biofilm, A600, 12 h; higher = more signal
# [16] = S. cerevisiae RM11-1a growth modifiers, primary screen, strain RM11-1a, OD600, basal, 24 h (AID 1177); settings: OD600, 24 h, higher = more signal, called active from +8 up or from −8 down;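 further: cultures grown under basal conditions with no added stressor; test concentration not given here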
# [17] = E. coli acrAB mutant growth effects, primary screen, E. coli filamentation inducers, strain DRC39, OD650, 24 h (AID 1178); settings: higher = more signal, called active from +8 up or from −8 down;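 further: growth measured as culture turbidity by optical density at 650 nm; test concentration not given here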
# [18] = E. coli acrAB mutant growth effects, primary screen, E. coli filamentation inducers, strain DRC39, OD650, 48 h (AID 1179);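 further: screen aims at cell division blockers that make cells filament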; settings: E. coli DRC39 delta-acrAB growth, higher = more signal, called active from +8 up or from −8 down
# [19] = RPMI8226 myeloma cell viability, profiling panel, resazurin fluorescence, basal, 24 h, PK04 Diversity Set (AID 1180); settings: higher = more signal;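 further: RPMI8826 multiple myeloma cell line at 5000 cells per well; test concentration not given here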
# [20] = biological target: E3 ubiquitin-protein ligase XIAP (Homo sapiens) (UniProt P98170); assay: XIAP binders, primary screen, biophysical, small-molecule microarray, fluorescence 635 nm (AID 1181); settings: small-molecule microarray binding, higher = more signal;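 further: score merges 667 nm emission and signal to noise over triplicate slides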
# Chain of E3 ubiquitin-protein ligase XIAP (Homo sapiens) (P98170 whole entry, looked up): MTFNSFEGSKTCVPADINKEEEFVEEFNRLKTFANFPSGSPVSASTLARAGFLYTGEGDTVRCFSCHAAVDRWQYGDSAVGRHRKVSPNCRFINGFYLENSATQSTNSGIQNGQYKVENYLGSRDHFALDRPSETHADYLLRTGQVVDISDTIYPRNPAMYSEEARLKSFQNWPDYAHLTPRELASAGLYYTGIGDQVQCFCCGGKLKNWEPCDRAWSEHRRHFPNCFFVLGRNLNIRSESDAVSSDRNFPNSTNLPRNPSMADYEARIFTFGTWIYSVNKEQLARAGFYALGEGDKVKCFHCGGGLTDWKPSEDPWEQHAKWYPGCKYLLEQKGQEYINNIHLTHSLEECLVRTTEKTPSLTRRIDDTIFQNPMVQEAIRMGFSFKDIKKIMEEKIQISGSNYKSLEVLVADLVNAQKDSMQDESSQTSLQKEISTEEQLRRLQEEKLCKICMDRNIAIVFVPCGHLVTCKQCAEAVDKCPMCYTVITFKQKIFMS
Structure (SMILES),z-score [1],z-score [2],z-score [3],z-score [4],z-score [5],z-score [6],z-score [7],z-score [8],z-score [9],z-score [10],z-score [11],z-score [12],z-score [13],composite z-score [14],z-score [15],z-score [16],z-score [17],z-score [18],z-score [19],composite z-score [20]
CO[C@]12C=C(Br)[C@@H](C[C@@H]1c1cccc(C)c1)[C@@]1(CO1)C2=O,-0.406,0.287,-0.932,-2.16,-0.643,-1.11,-0.295 (inactive),-0.107,-0.693,0.862 (inactive),1.17,-5.41 (inactive),-0.674 (inactive),0.227 (inactive),-0.447 (inactive),-0.338 (inactive),0.632 (inactive),0.378 (inactive),0.478,-0.148
CCOC(=O)C[C@H]1[C@H](OC(=O)c2cc3ccccc3oc2=O)[C@@H](NC(=O)c2ccc(-c3ccccc3)cc2)c2cc(OCCCO)ccc2N1C(=O)c1ccc2ccccc2n1,0.224,0.198,1.25,0.0181,0.624,0.259,-0.023 (inactive),0.174,-0.122,0.73 (inactive),0.867,0.753 (inactive),0.389 (inactive),-0.0286 (inactive),-0.0218 (inactive),1.54 (inactive),0.97 (inactive),0.211 (inactive),0.0692,0.023
COc1ccc([Si](C)(C)[C@@H]2[C@@H](CCn3cc([C@H](O)c4ccccc4)nn3)O[C@]3(C(=O)N(Cc4ccc(N5CCC5=O)cc4)c4ccccc43)[C@H]2C)cc1,0.388,1.05,0.944,0.738,-0.23,1.63,1.9 (inactive),-0.0445,-0.855,0.668 (inactive),0.606,0.204 (inactive),-0.189 (inactive),-0.102 (inactive),1.36 (inactive),2.06 (inactive),1.57 (inactive),1.18 (inactive),1.1,-0.239
[N-]=[N+]=NCc1ccccc1C[C@]1(C(N)=O)N=C(c2ccc(OCCCO)cc2)O[C@H]1c1ccccc1,-0.277,-0.0112,-0.284,-2.25,-1.04,-0.417,0.587 (inactive),-0.715,-0.464,0.004 (inactive),1,-0.198 (inactive),-0.726 (inactive),0.921 (inactive),-0.786 (inactive),1.4 (inactive),0.146 (inactive),0.98 (inactive),-0.581,0.1
O=C(N1CCCCC1)[C@@]1(CCS(=O)(=O)c2ccccc2)COC(c2ccc(OCCCO)cc2)=N1,0.606,-0.609,0.299,-1.03,0.0963,0.147,-0.328 (inactive),-1.13,-1.16,0.327 (inactive),-0.27,-0.22 (inactive),-1.52 (inactive),-0.0606 (inactive),0.258 (inactive),-0.008 (inactive),0.196 (inactive),0.21 (inactive),-0.675,0.0942
CC(C)C[C@@H]1NC(=O)[C@@H]2C[C@H](C(=O)NCCCCCN)[C@H](c3ccc(O)cc3)N2C1=O,0.0318,0.484,-0.354,-0.0387,0.286,-0.502,-0.259 (inactive),0.7,0.698,-0.676 (inactive),-1.3,0.732 (inactive),-0.205 (inactive),0.582 (inactive),-0.226 (inactive),1.04 (inactive),-0.496 (inactive),-0.728 (inactive),-0.354,0.0015
C=C[C@@H](OC)[C@H](OC(=O)Nc1ccc(SC)cc1)c1ccc(O)c(F)c1,-0.247,-0.19,-0.419,-1.4,-0.515,-2.52,1.47 (inactive),-0.362,-0.317,-0.637 (inactive),-0.626,-2.65 (inactive),-0.807 (inactive),0.592 (inactive),1.22 (inactive),1.95 (inactive),-0.881 (inactive),-1.19 (inactive),-0.649,-0.117
O=C1OCCC=C[C@H]2OC34C=CCN(Cn5nnc6ccccc65)C(=O)[C@H]3N(CCCCCCO)C(=O)[C@@H]4C12 (stereo not given in full),0.16,-0.808,-0.381,1.78,-0.264,0.515,0.256 (inactive),-0.137,-0.5,-0.356 (inactive),-0.677,0.506 (inactive),-2.51 (inactive),-0.272 (inactive),0.205 (inactive),0.587 (inactive),0.603 (inactive),0.703 (inactive),-0.288,-0.302
O=C1C[C@@](C(=O)NCCN2CCOCC2)(c2ccc([N+](=O)[O-])cc2)[C@@H](c2ccc(CO)cc2I)N1C1CCCCC1,0.465,0.267,-0.696,-1.55,-0.764,2.87,0.264 (inactive),-0.444,0.267,2.01 (inactive),0.95,-2.72 (inactive),1.11 (inactive),0.362 (inactive),-0.261 (inactive),-1.19 (inactive),0.497 (inactive),0.356 (inactive),0.891,0.0223
COc1cc2c(cc1O)C(C)N(Cc1ccc([N+](=O)[O-])o1)CC2 (stereo not given),0.687,0.831,-0.963,-1.21,-0.867,-2.09,-0.741 (inactive),0.105,-0.208,-0.0799 (inactive),-0.11,-0.942 (inactive),-0.653 (inactive),-0.749 (inactive),-0.103 (inactive),-0.74 (inactive),-1.04 (inactive),-0.679 (inactive),-0.396,-0.127
OCC1CC(c2ccccc2)=NO1 (stereo not given),0.71,0.311,-0.0218,0.554,-0.676,0.883,-0.765 (inactive),0.527,-0.201,0.281 (inactive),-0.107,-1.09 (inactive),-0.85 (inactive),-0.17 (inactive),-0.201 (inactive),0.309 (inactive),-0.075 (inactive),0.194 (inactive),0.886,-0.158
COCCOC(=O)N1C(=O)[C@@]2(c3cc(C#CCNC(N)=O)ccc31)[C@H](C(=O)N1CCc3cc(OC)c(OC)cc3C1)[C@H]1C(=O)O[C@H](c3ccccc3)[C@H](c3ccccc3)N1[C@@H]2c1ccccc1OCCO,0.573,0.376,0.479,0.576,-0.529,-1.2,1.72 (inactive),-0.502,-0.98,-0.286 (inactive),0.0874,1.11 (inactive),0.256 (inactive),-1.68 (inactive),1.54 (inactive),0.816 (inactive),1.27 (inactive),1.29 (inactive),0.274,0.0578
C=CCNC(=O)[C@H]1[C@@H]2C(=O)O[C@@H](c3ccccc3)[C@@H](c3ccccc3)N2[C@@H](c2ccc(O)cc2)[C@]12C(=O)N(C(=O)OCCOC)c1ccccc12,-0.335,1.19,-0.513,-1.79,-1.66,-1.67,0.0113 (inactive),-1.01,0.338,-1.56 (inactive),-0.757,0.628 (inactive),-0.331 (inactive),0.747 (inactive),0.229 (inactive),0.931 (inactive),-0.919 (inactive),-1.08 (inactive),0.164,-0.02
CC(=O)NCCCC[C@@H]1NC(=O)[C@@H]2C[C@H](C(=O)NCCCC[N+](C)(C)C)[C@H](c3ccc(O)cc3)N2C1=O,-0.431,0.994,-1.29,-0.606,0.274,-1.42,-0.152 (inactive),-0.547,-0.0697,-1.04 (inactive),-0.294,-0.0108 (inactive),-1.23 (inactive),-30.7 (active),2.35 (inactive),0.55 (inactive),-0.0376 (inactive),-1.1 (inactive),-1.2,-0.168
COc1ccc([Si](C)(C)[C@H]2[C@H](CC(=O)N(CCO)Cc3ccccc3)O[C@@]3(C(=O)N(Cc4cccc(N5CCOC5=O)c4)c4ccccc43)[C@@H]2C)cc1,-1.49,0.836,-2.16,-1.79,-4.29,0.917,-0.606 (inactive),-1.16,-1.56,-3.44 (inactive),-2.5,0.181 (inactive),-3.55 (inactive),0.966 (inactive),1.28 (inactive),2.36 (inactive),-0.566 (inactive),-0.639 (inactive),-3.7,-0.0562
COC(=O)[C@@]1(Cc2ccccc2)[C@H]2c3cc(C(=O)N(C)C)n(CCc4ccc(O)c(OC)c4)c3C[C@H]2CN1C(=O)c1ccccc1,0.0634,-0.121,0.343,-1.32,-0.0242,-0.533,-0.9 (inactive),-0.665,-0.241,0.641 (inactive),0.0393,0.483 (inactive),-0.207 (inactive),-0.487 (inactive),0.454 (inactive),0.194 (inactive),-0.514 (inactive),-0.253 (inactive),0.0379,-0.0373
